The term inhibition denotes the change of the read-out against control, counted positive when it falls.

These results are taken from PubChem BioAssay.

Unmarked numbers belong to inactive results. The list shows a part of the results. Active and inactive are the calls of the source. Cut-off read from the data, not from the text of the source, unless noted: active = inhibition above about 25%; inactive = the rest.

Assay [1] deals with Nuclear receptor coactivator 3 (Homo sapiens) (UniProt Q9Y6Q9). The assay can be described thus: SRC3 coactivator transcriptional activity inhibitors, confirmation, cell-based, luminescence, quadruplicate (AID 588792;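 active = mean inhibition over 43.08%, the solvent-only control mean plus 3 SD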;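 note: 0% = DMSO treated cells and 100% = gossypol at 36 µM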). The settings on record: HEK293 GAL4-SRC3 luciferase reporter, at 3.6 µM, stronger effect = higher value.
Assay [2] has as its system transactivating tegument protein VP16 (Human herpesvirus 1), Gal4-VP16 luciferase reporter. The assay can be described thus: VP16 transactivation inhibitors, counter-screen for SRC3 inhibitor project, cell-based, luminescence, high throughput (AID 588794; in the data active = inhibition above about 30%). Conditions: mammalian cells, VP16-driven luciferase reporter luminescence; at 3.6 µM; stronger effect = higher value. For orientation: Counterscreens check selectivity or assay interference.

Assay [3] deals with Nuclear receptor coactivator 1 (Homo sapiens) (UniProt Q15788). Put plainly: SRC1 coactivator transcriptional activity inhibitors, confirmation, cell-based, luminescence, quadruplicate (AID 588820;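 active = mean inhibition above 46.68%, the untreated control wells mean plus 3 SD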;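 note: 0% = DMSO wells and 100% = gossypol 36 µM treated wells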). The settings on record: HEK293 GAL4-SRC1 luciferase reporter, at 3.6 µM, stronger effect = higher value.
The nature of assay [4]: VP16 transactivation inhibitors, counter-screen for SRC1 inhibitor project, cell-based, luminescence, high throughput (AID 588824). The settings on record: cell-based VP16 transactivation luciferase luminescence; at 3.6 µM; stronger effect = higher value.
A short description of assay [5]: StAR promoter reporter inhibitors, counter-screen for LRH-1 inverse agonist project, cell-based, luminescence, high throughput (AID 651611; in the data active = inhibition above about 28%). The settings on record: StAR promoter luciferase reporter counterscreen, at 3.6 µM, stronger effect = higher value.
The target of assay [6] is Nuclear receptor subfamily 5 group A member 2 (Homo sapiens) (UniProt O00482). Put plainly: LRH-1 (NR5A2) inverse agonists, retest, confirmation, cell-based, luminescence (AID 651613; in the data active = inhibition above about 42%;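 note: HEK293T cells co-transfected with LRH-1 and StAR promoter luciferase reporter; 0% = vehicle wells and 100% = parental cells lacking receptor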). The settings on record: cell-based LRH-1 luciferase reporter, inverse agonism; at 3.6 µM; stronger effect = higher value. In general terms: A reporter such as luciferase makes a cellular process visible.

The target in assay [7] is Steroidogenic factor 1 (Homo sapiens) (UniProt Q13285). Put plainly: SF1 (NR5A1) inverse agonists, counter-screen for LRH-1 inverse agonist project, cell-based, luminescence, high throughput (AID 651614; in the data active = inhibition above about 44%;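 note: cells cotransfected with StAR promoter reporter and SF1 expression vector; 0% = vehicle on cells with receptor and 100% = vehicle on cells lacking receptor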). Conditions: cell-based SF1 luciferase reporter, at 3.6 µM, stronger effect = higher value.
Assay [8] is described as follows: VP16 transactivation reporter inhibitors, counter-screen for LRH-1 inverse agonist project, cell-based, luminescence, high throughput (AID 651615; in the data active = inhibition above about 33%). Conditions: Gal4-VP16 luciferase reporter cells, at 3.6 µM, stronger effect = higher value.
For assay [9], the target named is Photoreceptor-specific nuclear receptor (Homo sapiens) (UniProt Q9Y5X4). Put plainly: NR2E3 agonist confirmation in cells, cell-based, luminescence, CHO-S two-hybrid (AID 624378;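 active = average inhibition above a cutoff equal to the mean inhibition of all tested compounds plus one SD, cut at about 70% in these data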;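 note: 0% = DMSO in NR2E3 cells and 100% = DMSO in cells lacking NR2E3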). The settings on record: CHO-S mammalian two-hybrid NR2E3-NCOR, luciferase luminescence; at 3.98 µM; stronger effect = higher value.
Assay [10] in a line: GAL4-VP16 reporter modulators, confirmation, counter-screen for NR2E3 agonist project, cell-based, luminescence, CHO-S, high throughput (AID 624379;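 active = mean inhibition above a cutoff equal to the average over all tested compounds plus one standard deviation, cut at about 70% in these data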;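 note: 0% = DMSO with VP16-transfected cells and 100% = DMSO with cells lacking VP16; higher means less reporter light so more repression of VP16 activity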). Conditions: CHO-S GAL4-VP16 luciferase reporter, at 3.98 µM, stronger effect = higher value.
In assay [11] the test system is transactivating tegument protein VP16 (Human herpesvirus 1). Put plainly: VP16 transactivation reporter inhibitors, counter-screen for SRC2 inhibitor project, cell-based, luminescence, single concentration (AID 652007; in the data active = inhibition above about 36%). Conditions: cell-based VP16 transactivation luciferase reporter, at 8.9 µM, stronger effect = higher value.
Assay [12] deals with Nuclear receptor coactivator 2 (Homo sapiens) (UniProt Q15596). The assay can be described thus: SRC2 coactivator transcriptional activity inhibitors, confirmation, cell-based, luminescence, HEK293, triplicate (AID 652008;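 active = mean inhibition above 46.5%, the solvent-only control mean plus 3 SD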;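 note: 0% = DMSO-treated cells and 100% = Gossypol at 36 µM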). The settings on record: HEK293 GAL4-SRC2 luciferase reporter, at 8.9 µM, stronger effect = higher value.
Assay [13] in a line: Gal4-VP16 luciferase reporter inhibitors, counter-screen for COUP-TFII antagonist project, cell-based, luminescence, HEK293 (AID 687007; in the data active = inhibition above about 13%). Conditions: at 8.5 µM, stronger effect = higher value.
For assay [14], the target named is COUP transcription factor 2 (Homo sapiens) (UniProt P24468). Put plainly: NR2F2 transcriptional activity inhibitors, confirmation, cell-based, luciferase reporter, HEK293, triplicate (AID 687008;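 active = mean inhibition over three repeats above a set limit taken from the earlier primary screen, cut at about 38% in these data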;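 note: 100% = cells given the luciferase reporter alone without the COUP-TF2 vector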). Conditions: HEK293 NGFI-A luciferase reporter, luminescence; at 8.5 µM; stronger effect = higher value.
Chain of COUP transcription factor 2 (Homo sapiens) (P24468 whole entry, looked up): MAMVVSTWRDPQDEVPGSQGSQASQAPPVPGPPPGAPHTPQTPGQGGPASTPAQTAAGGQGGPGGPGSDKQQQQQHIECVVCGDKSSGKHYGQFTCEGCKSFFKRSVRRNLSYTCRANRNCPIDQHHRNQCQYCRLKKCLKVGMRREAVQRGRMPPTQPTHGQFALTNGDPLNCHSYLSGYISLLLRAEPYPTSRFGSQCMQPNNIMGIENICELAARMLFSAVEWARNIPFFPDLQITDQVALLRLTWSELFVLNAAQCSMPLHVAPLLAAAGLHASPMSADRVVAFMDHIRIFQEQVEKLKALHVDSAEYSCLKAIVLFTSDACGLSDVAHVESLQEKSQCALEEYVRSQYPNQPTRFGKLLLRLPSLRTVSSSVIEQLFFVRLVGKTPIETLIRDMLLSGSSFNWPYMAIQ

Chain of Nuclear receptor coactivator 3 (Homo sapiens) (Q9Y6Q9 whole entry, looked up, the tested form may be a part): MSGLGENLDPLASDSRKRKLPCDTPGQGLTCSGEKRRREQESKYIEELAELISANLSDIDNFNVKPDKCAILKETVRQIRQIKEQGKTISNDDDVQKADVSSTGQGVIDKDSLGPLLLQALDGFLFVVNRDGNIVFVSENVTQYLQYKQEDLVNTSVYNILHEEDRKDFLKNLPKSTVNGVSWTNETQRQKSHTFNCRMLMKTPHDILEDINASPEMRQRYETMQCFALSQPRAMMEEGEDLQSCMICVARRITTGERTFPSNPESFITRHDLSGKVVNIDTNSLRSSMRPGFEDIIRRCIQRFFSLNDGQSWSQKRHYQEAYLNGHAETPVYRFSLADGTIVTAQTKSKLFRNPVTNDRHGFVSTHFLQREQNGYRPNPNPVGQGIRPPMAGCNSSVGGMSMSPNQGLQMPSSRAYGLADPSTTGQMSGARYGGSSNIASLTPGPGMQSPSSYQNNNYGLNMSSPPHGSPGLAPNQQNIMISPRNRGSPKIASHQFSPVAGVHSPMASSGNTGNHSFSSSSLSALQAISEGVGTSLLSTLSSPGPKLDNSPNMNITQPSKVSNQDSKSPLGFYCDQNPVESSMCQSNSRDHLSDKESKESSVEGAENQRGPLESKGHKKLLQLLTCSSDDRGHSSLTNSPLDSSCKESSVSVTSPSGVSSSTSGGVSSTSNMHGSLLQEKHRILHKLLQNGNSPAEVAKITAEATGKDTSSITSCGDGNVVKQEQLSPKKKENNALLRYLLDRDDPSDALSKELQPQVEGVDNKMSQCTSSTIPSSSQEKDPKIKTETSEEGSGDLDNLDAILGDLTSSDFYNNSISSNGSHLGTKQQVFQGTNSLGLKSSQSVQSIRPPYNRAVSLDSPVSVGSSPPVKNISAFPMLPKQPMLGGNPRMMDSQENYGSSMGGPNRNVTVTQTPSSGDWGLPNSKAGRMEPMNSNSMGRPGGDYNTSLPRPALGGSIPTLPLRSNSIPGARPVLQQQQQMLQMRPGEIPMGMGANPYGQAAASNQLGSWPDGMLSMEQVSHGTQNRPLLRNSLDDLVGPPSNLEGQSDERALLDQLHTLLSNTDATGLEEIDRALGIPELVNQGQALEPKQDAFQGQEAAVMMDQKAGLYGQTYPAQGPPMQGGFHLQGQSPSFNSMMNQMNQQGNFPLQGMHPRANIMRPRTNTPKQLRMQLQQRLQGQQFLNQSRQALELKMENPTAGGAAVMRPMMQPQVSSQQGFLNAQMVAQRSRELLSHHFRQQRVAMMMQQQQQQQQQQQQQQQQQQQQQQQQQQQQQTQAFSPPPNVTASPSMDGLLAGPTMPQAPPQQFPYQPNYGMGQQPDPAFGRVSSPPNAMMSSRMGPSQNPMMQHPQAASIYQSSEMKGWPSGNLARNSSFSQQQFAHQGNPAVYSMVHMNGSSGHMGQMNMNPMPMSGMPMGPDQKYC
Chain of Photoreceptor-specific nuclear receptor (Homo sapiens) (Q9Y5X4 whole entry, looked up, the tested form may be a part): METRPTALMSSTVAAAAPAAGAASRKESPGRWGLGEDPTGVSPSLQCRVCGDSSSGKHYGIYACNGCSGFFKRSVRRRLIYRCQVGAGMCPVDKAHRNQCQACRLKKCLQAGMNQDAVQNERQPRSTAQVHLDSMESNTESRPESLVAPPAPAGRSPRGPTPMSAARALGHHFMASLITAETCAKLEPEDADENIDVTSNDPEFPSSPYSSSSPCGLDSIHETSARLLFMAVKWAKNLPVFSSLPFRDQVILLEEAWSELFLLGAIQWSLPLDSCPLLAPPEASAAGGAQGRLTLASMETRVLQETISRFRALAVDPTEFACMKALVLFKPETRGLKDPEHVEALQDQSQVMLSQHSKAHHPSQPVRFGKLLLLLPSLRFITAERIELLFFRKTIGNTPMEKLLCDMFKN
Chain of Steroidogenic factor 1 (Homo sapiens) (Q13285 whole entry, looked up, the tested form may be a part): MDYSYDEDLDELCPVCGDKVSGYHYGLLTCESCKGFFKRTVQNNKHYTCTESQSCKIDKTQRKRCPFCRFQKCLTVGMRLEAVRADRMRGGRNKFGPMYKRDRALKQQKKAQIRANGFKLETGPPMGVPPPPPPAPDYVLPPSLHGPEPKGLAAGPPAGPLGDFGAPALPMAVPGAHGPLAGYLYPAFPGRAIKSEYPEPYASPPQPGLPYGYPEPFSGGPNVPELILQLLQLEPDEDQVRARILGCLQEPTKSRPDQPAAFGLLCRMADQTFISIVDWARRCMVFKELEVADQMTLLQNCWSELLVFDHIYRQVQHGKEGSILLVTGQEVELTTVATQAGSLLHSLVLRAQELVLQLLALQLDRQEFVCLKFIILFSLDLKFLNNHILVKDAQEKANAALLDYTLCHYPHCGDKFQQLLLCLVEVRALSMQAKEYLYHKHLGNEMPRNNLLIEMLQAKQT
Chain of Nuclear receptor subfamily 5 group A member 2 (Homo sapiens) (O00482 whole entry, looked up): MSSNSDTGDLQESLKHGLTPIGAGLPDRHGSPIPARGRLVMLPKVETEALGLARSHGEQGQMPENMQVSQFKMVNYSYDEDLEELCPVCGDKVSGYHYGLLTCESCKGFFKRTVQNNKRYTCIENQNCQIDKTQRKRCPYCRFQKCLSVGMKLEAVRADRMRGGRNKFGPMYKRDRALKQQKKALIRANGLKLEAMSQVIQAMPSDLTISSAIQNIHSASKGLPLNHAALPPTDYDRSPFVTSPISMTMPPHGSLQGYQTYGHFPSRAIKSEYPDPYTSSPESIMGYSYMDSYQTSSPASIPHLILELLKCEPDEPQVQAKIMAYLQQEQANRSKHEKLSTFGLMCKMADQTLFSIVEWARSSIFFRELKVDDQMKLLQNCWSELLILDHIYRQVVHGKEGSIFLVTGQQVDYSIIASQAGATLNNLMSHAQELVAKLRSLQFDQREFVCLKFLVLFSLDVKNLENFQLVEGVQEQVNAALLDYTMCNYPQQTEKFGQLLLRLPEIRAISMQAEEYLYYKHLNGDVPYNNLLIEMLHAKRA
Chain of Nuclear receptor coactivator 1 (Homo sapiens) (Q15788 whole entry, looked up, the tested form may be a part): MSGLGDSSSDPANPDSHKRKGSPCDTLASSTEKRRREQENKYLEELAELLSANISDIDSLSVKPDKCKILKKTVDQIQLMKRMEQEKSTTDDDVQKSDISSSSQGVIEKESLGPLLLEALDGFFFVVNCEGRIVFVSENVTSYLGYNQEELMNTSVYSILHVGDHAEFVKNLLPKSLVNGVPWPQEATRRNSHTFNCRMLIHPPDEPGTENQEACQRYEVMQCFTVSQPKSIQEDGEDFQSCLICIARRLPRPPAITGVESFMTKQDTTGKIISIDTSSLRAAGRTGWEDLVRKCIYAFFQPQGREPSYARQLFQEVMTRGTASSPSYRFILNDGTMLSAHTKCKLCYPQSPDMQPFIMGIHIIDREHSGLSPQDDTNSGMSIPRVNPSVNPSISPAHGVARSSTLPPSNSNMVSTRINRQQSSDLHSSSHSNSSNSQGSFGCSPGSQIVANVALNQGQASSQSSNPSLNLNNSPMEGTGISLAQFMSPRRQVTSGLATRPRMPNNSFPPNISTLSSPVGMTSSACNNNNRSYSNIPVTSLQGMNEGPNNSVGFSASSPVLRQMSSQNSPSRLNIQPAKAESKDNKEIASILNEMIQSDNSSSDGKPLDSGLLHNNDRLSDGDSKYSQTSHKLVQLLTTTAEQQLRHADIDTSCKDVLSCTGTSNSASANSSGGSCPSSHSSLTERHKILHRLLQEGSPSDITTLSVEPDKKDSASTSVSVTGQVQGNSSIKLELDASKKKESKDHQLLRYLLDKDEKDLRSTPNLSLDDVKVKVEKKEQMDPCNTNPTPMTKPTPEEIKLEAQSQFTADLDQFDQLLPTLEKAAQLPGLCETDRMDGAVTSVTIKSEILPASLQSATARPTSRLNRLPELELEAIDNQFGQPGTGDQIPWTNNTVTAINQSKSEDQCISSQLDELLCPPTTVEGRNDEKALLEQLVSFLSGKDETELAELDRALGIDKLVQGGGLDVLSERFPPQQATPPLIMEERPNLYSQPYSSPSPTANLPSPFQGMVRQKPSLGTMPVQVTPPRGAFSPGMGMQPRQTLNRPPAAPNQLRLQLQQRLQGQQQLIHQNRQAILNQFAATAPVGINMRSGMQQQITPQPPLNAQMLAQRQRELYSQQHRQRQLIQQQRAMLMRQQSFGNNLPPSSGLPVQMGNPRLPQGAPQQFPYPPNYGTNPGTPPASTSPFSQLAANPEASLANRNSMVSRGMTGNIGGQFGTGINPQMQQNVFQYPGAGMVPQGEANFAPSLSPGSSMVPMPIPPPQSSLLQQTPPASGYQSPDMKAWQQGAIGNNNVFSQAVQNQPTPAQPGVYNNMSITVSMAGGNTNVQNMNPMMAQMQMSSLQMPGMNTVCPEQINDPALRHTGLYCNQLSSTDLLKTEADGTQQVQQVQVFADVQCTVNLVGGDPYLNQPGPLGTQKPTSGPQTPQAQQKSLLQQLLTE

As to `CCOc1ccc(C(=O)Nc2cnn(Cc3ccc(Cl)c(Cl)c3)c2)cc1`, the inhibition in assay [1] was 16%; in [2], 44.1% (active); in [3], 26.8%; in assay [4] it was 36.8% (active); in assay [5], 39% (active); in assay [6], 62.7% (active). Besides, the results for the inhibition in [7] and in assay [8] were 60.1% (active) and 70.5% (active), respectively.

In the case of `OCCCNc1nccc(-c2cc(Nc3cccc(Cl)c3)ncn2)n1`, the inhibition in assay [1] was 95% (active); in [2] it was 95.2% (active); in assay [3] it was 83.5% (active); in assay [4], 95.1% (active); in assay [9], 100% (active); in assay [10], 93.9% (active). Besides, the inhibition is 88.5% (active) in [5]; 108% (active) in assay [6]; 96.5% (active) in [7]; 93.2% (active) in assay [8]; 57.9% (active) in assay [11]; 49.7% (active) in assay [12]. Further, the inhibition in assay [13] was 6.3%; in [14], 31.2%.

As to `CC(=NNC(=S)Nc1ccccc1)c1ccccn1`, the inhibition is 41% in assay [1]; 70.5% (active) in assay [2]; -15.4% in assay [3]; 67.8% (active) in assay [4]; 78.3% (active) in assay [5]; 101% (active) in assay [6]. Further, the inhibition in [7] is 90% (active); in assay [8] it was 85.6% (active).

Consider `CC(C)(C)c1ccc(Oc2ccc(N)cc2)cc1`, for which the inhibition in assay [1] is 68.3% (active); in [2], 61.4% (active); in [3] it was 52.4% (active); in assay [4], 57.7% (active); in [9], 36.9%; in assay [10] it was 71.6% (active). For the same molecule, the inhibition in assay [5] is 71.2% (active); in assay [6], 88.6% (active); in assay [7], 78.9% (active); in [8], 60.1% (active); in assay [11], 90.2% (active); in assay [12], 95.2% (active). Also, the values for the inhibition in assay [13] and in assay [14] were 91.8% (active) and 101% (active), respectively.

With `CCOc1cc(/C=C(/C#N)c2ccc(Cl)cc2)cc(Cl)c1OCC(=O)O`, the inhibition is 51.4% (active) in [1]; 45.5% (active) in assay [2]; 29.6% in [3]; 36.9% (active) in assay [4]; 62.7% in assay [9]; 77.7% (active) in [10]. Further, the inhibition in assay [11] is 77.6% (active); in assay [12], 91% (active).

For `COc1ccc(N=C(NN)c2ccc3ccccc3n2)cc1`, the inhibition in [1] was -51.2%; in assay [2], -47.1%; in assay [3] it was -105%; in assay [4] it was -65%; in assay [5], -92.3%; in [6], -81.3%. For the same molecule, the inhibition in assay [7] is -83.5%; in assay [8], -96.2%.

In the case of `O=C1C(Nc2ccccc2)=C(N2CCCCC2)C(=O)c2ccccc21`, the inhibition is 19.4% in [1]; 39.6% (active) in assay [2]; 44.4% in assay [3]; 35.9% (active) in assay [4]; -2.41% in assay [5]; 22.5% in assay [6]. Further, the inhibition in [7] is 6.41%; in assay [8] it was 12.1%.

Turning to `C[n+]1c(-c2ccccc2)cc2c(=Cc3ccccc3)c3ccccc3n21`, the inhibition in assay [1] is 39.3%; in assay [2], 70.3% (active); in [3], 27.9%; in [4] it was 63.3% (active); in [5], 54.9% (active); in assay [6] it was 98.1% (active). In addition, the inhibition in assay [7] was 87.2% (active); in assay [8], 84.3% (active).

Consider `CCC1(OC(=O)CN(C)C)C(=O)OCc2c1cc1n(c2=O)Cc2cc3c(N)cccc3nc2-1` (centres undefined), for which the inhibition in [1] was 89.8% (active); in assay [2] it was 65.3% (active); in assay [3], 62.3% (active); in [4] it was 54.6% (active); in assay [5], 83.5% (active); in assay [6] it was 103% (active). Moreover, the inhibition in assay [7] is 90.5% (active); in assay [8] it was 68.1% (active).

As for `Cc1oc2c(F)c(F)c(F)c(F)c2c1S(=O)(=O)Nc1cccc(C(F)(F)F)c1`, the inhibition in assay [1] is -6.6%; in assay [2] it was 11.6%; in assay [3], 12.8%; in [4] it was 4.85%; in assay [9], 100% (active); in assay [10], 93.3% (active).

Take `O=C(Nc1ccc2c(c1)OCCO2)C1CCCC1`: the inhibition in assay [1] was 15.8%; in assay [2], -21.9%; in assay [3], -2.87%; in [4] it was -33.3%; in assay [9], 53.2%; in assay [10] it was 13.8%. Besides, the inhibition in assay [11] is -46%; in assay [12], 51.9% (active).

Regarding `COc1ccc(-n2cnc3c(sc4nccc(N(C)C)c43)c2=O)cc1`, the inhibition in assay [1] is 40.1%; in [2] it was 22.4%; in assay [3] it was 33.3%; in assay [4], 11.8%.

On to `Cc1ccc(/C=C/c2ccc(N(C)C)cc2)[n+](C)c1`, for which the inhibition was 36.3% in assay [1]; 56% (active) in [2]; 11.4% in assay [3]; 50.1% (active) in assay [4]; 41.5% (active) in assay [5]; 78.5% (active) in assay [6]. The inhibition is 73% (active) in [7] and 67.4% (active) in [8].

On to `Cc1ccsc1C(=O)OCC(=O)c1cc(C)n(CC2CCCO2)c1C` (centres undefined), for which the inhibition in assay [1] is 73.4% (active); in assay [2] it was 65.6% (active); in assay [3], 49.5% (active); in [4], 44.4% (active); in assay [9], 70.8% (active); in assay [10] it was 50.3%. For the same molecule, the inhibition in assay [5] was 66.9% (active); in [6] it was 15.3%; in assay [7] it was 61.6% (active); in [8], 39.8% (active); in assay [11], 59.5% (active); in assay [12] it was 85% (active). Moreover, the inhibition in [13] is 78.4% (active); in assay [14], 97.7% (active).
